In the library only some 3.3% were active in any assay of this set; here they are far more common.
NOD2-RIPK2 inh: blocks binding of human NOD2 to RIPK2. CHO BLA complementation NOD2-RIPK2, CCF4 ratio. O43353. inhibition, % at 4.98 µM. 360,000 tested, 0.38% active; in the data active = inhibition above about 21%;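 also: 0% = vehicle only and 100% = reference blocker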
PRMT1 inh: blocks human protein arginine methyltransferase 1; Q99873; inhibition, % at 2.79 µM; 370,000 tested, 1.3% active; recombinant PRMT1, activity-based probe fluorescence polarization; AID 652257;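 active = inhibition above about 21% made by adding two undisclosed values, limit read from the data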
TLR9-MyD88 inh: inhibitors of human TLR9-MyD88 binding. CHO BLA complementation TLR9-MyD88, CCF4 FRET ratio. inhibition, % at 4.98 µM. AID 504734. 340,000 tested, 0.21% active. Q9NR96+Q99836;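 active = inhibition above the mean over all tested compounds plus 3 SD, cut at about 21% in these data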;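 also: 0% = DMSO only wells and 100% = clavulanate BLA inhibitor control wells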
TLR4 MyD88 comp: TLR4-MyD88 interaction inhibition in cells | HeLa CL3-4 TLR4/MyD88 BLA complementation, FRET ratio | AID 861 | inhibition, % at 8.4 µM | 200,000 tested, 0.18% active; in the data active = inhibition above about 25%;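 also: 0% = vehicle and 100% = reference inhibitor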
rCAG RNA binder: binds r(CAG) RNA repeats; r(CAG) RNA repeat, TO-PRO-1 dye displacement fluorescence; inhibition, % at 3 µM; 370,000 tested, 1.3% active;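 active = inhibition above the plate cutoff, the mean of all test compounds on that plate plus 3 SD, cut at about 35% in these data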;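 also: 0% = DMSO alone and 100% = 100 µM mitoxantrone as full dye displacement; higher means more dye released from RNA so lower well fluorescence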
ABHD5 PLIN5 PPI: ABHD5-PLIN5 protein interaction inhibition. Split G. princeps luciferase complementation, luminescence, 4 h. inhibition, % at 4 µM. 360,000 tested, 0.78% active. AID 602281;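 active = inhibition above the mean inhibition across every tested compound plus 3 SD, cut at about 22% in these data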;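 also: 0% = DMSO only wells and the 100% control is not disclosed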
TLR4 MyD88 cnf: TLR4-MyD88 interaction inhibition confirmed; shares compounds with TLR4 MyD88 comp; HeLa CL3-4 BLA complementation, CCF4 FRET ratio; inhibition, % at 8.4 µM; 350 tested, 50% active; AID 941;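 active = mean inhibition across three repeat runs above about 25% carried over from the earlier screen, limit read from the data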;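 also: plate controls were DMSO only for no effect and clavulanic acid blocking BLA at full dose for full effect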
BLA inhibitor ct: beta-lactamase inhibition flagged in TLR4-MyD88 counter-screen. AID 1237. HeLa BLA reporter, CCF4 FRET ratio. 350 tested, 63% active. inhibition, % at 8.4 µM. shares compounds with TLR4 MyD88 comp;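 active = mean inhibition over three repeats above about 26% taken from the earlier screen, limit read from the data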;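 also: HeLa cells stably expressing beta-lactamase reporter as counterscreen for TLR4-MyD88 inhibitors; 0% = DMSO and 100% = clavulanic acid full inhibition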
TLR9-MyD88 conf: confirmation of human TLR9-MyD88 binding inhibitors; shares compounds with TLR9-MyD88 inh; CHO TLR9/MyD88 BLA complementation, CCF4 FRET ratio; inhibition, % at 4.98 µM; 680 tested, 51% active; AID 540250;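 active = mean inhibition across three repeats above about 21% taken from the earlier screen, limit read from the data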;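 also: blue over green emission ratio reports constitutive TLR9 MyD88 association via BLA complementation; 0% = DMSO vehicle wells and 100% = clavulanate BLA inhibitor wells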
BLA counter-1: beta-lactamase reporter inhibition, counter-screen artifact; shares compounds with TLR9-MyD88 inh; CHO-BLA cells, CCF4 FRET ratio, BLA reporter; inhibition, % at 4.98 µM; 680 tested, 7% active; AID 540251;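 active = mean inhibition above a 50% cutoff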;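 also: counterscreen of TLR9-MyD88 hits on CMV-driven BLA in CHO-K1 cells; 0% = DMSO alone and 100% = clavulanate blocking BLA; higher means less blue over green ratio so more BLA blockade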
TLR9 CHO cytotox: CHO cell toxicity counter-screen for TLR9-MyD88 inhibitors | shares compounds with TLR9-MyD88 inh | TLR9-MyD88 CHO cells cytotoxicity, luminescence | inhibition, % at 4.98 µM | 680 tested, 39% active; in the data active = inhibition above about 11%
ABHD5-PLIN5 conf: ABHD5-PLIN5 interaction inhibition, confirmed | shares compounds with ABHD5 PLIN5 PPI | biochemical ABHD5-PLIN5 interaction, luminescence | inhibition, % at 4 µM | 2,200 tested, 67% active; in the data active = inhibition above about 23%;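 also: 0% = DMSO vehicle wells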
HNF4 split-luc: counter-screen for ABHD5-PLIN5 inhibitors: HNF4 split-luciferase | HNF4 dimerization, luminescence, biochemical | 2,200 tested, 77% active | inhibition, % at 4 µM | shares compounds with ABHD5 PLIN5 PPI;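 active = mean inhibition across replicate wells exceeding the computed hit threshold, cut at about 13% in these data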;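 also: light from luciferase halves that rejoin when HNF4 fusion proteins dimerize; 0% = DMSO only wells and the 100% control is not given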
Target sequence (P41235 whole entry, looked up, the tested form may be a part): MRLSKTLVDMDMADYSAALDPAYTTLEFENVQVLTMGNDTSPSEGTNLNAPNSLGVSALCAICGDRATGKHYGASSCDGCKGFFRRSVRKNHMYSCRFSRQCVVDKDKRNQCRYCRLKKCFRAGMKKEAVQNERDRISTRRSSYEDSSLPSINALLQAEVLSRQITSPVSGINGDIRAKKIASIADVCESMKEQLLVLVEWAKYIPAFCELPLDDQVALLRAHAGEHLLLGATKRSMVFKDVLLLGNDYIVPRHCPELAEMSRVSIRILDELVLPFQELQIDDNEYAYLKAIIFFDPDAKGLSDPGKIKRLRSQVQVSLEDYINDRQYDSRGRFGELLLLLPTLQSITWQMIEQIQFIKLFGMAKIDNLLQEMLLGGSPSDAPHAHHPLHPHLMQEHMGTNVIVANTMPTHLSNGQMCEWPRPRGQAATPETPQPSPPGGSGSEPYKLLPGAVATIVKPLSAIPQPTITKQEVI
NOD2-RIPK2 conf: confirmation of human NOD2-RIPK2 interaction inhibitors; shares compounds with NOD2-RIPK2 inh; CHO cells, NOD2-RIPK2 BLA complementation, CCF4 FRET; inhibition, % at 4.98 µM; 1,200 tested, 70% active;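 active = mean inhibition across replicates above a set limit taken from the earlier primary screen, cut at about 21% in these data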;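 also: 0% = DMSO-only wells and the high end = clavulanate BLA-blocked wells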
BLA counter-2: hits BLA reporter in NOD2-RIPK2 inhibitor counterscreen | shares compounds with NOD2-RIPK2 inh | CHO BLA reporter, CCF4 FRET ratio | inhibition, % at 4.98 µM | 1,200 tested, 57% active | AID 624371;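 active = mean inhibition above the low-control mean inhibition plus three low-control SD, cut at about 11% in these data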;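 also: 0% = DMSO only wells and 100% = clavulanate high control wells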
PRMT1 confirm: confirmation of human PRMT1 inhibitors; recombinant His-PRMT1, activity-based probe fluorescence polarization; 3,300 tested, 42% active; shares compounds with PRMT1 inh; AID 687036; inhibition, % at 2.79 µM;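 active = mean inhibition across replicates above the hit cutoff derived for the earlier primary screen, cut at about 22% in these data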
* = called active by the depositor; · = no result shown.

SMILES	NOD2-RIPK2 inh	PRMT1 inh	TLR9-MyD88 inh	TLR4 MyD88 comp	rCAG RNA binder	ABHD5 PLIN5 PPI	TLR9-MyD88 conf	BLA counter-1	TLR9 CHO cytotox	others
C=CCN1C(=O)NC(=O)/C(=C/c2c(CCN(C)C(=O)c3ccccc3)cc3c(c2OC)OCO3)C1=O	-2	10	-10	·	-2	26*	·	·	·	ABHD5-PLIN5 conf=9;HNF4 split-luc=18*
CCOC(=O)c1cnc(SCc2ccc(Cl)c(Cl)c2)nc1N1CC1	1	-2	0	·	4	-3	·	·	·
O=C(NCCN1CCC2(CC1)C(=O)NCN2c1ccccc1)c1ccc(F)cc1	·	3	·	·	-3	·	·	·	·
C=C1C(=O)O[C@@H]2C[C@@H](C)[C@@H]3C=CC(=O)[C@@]3(C)[C@@H](OC(=O)CC(=O)O[C@H]3[C@@H]4C(=C)C(=O)O[C@@H]4C[C@@H](C)[C@@H]4C=CC(=O)[C@]43C)[C@H]12	88*	29*	32*	·	11	99*	43*	35	99*	NOD2-RIPK2 conf=87*;BLA counter-2=44*;PRMT1 confirm=26*
O=C(NC1CCCCC1)N1Cc2cc(Br)ccc2-n2nncc2C1	·	-3	·	·	1	·	·	·	·
C[N+]1=C(N)NC2=C3CCCCC3ONC2C1 (centres undefined)	·	3	·	·	·	·	·	·	·
CCCCOC(=O)c1ccccc1C(=O)OCCCC	-3	-2	25*	·	-3	-6	5	2	2
O=C(O)C1C(C(=O)O)C2(Cl)C(Cl)=C(Cl)C1(Cl)C2(Cl)Cl (centres undefined)	-5	6	-6	·	2	5	·	·	·
COc1cc(/C=C/[N+](=O)[O-])ccc1OC(=O)c1cccnc1	22*	5	-1	·	6	27*	·	·	·	ABHD5-PLIN5 conf=83*;HNF4 split-luc=101*;NOD2-RIPK2 conf=86*;BLA counter-2=6
Cn1cc(/C=C2\C(=O)NC(=O)N(c3ccccc3)C2=O)c2ccccc21	-9	6	1	·	0	29*	·	·	·	ABHD5-PLIN5 conf=14;HNF4 split-luc=15*
C=C1C(=O)O[C@@H]2C[C@@H](C)[C@@H]3C4OC4C(=O)[C@@]3(C)[C@@H](O)[C@H]12 (some centres undefined)	55*	2	24*	·	-2	48*	26*	33	100*	NOD2-RIPK2 conf=52*;BLA counter-2=23*
CN1C(=O)N(C)C(=O)C(NS(=O)(=O)c2ccc(N)cc2)(c2ccccc2)C1=O	-1	-3	-9	·	0	9	·	·	·
O=C1NC(=O)N(c2ccc3c(c2)OCO3)C(=O)/C1=C/c1ccc(N2CCCC2)o1	0	-20	1	4	-39	8	·	·	·
CN(C)c1ccc(/C=C/[N+](=O)[O-])cc1	28*	-7	24*	-5	5	71*	3	4	-2	ABHD5-PLIN5 conf=85*;HNF4 split-luc=82*
CC1(C)OC(c2ccccc2)=C/C(=C/C=C2C(=O)NC(=O)NC2=O)O1	32*	-25	34*	24	-102	6	24*	27	-4	NOD2-RIPK2 conf=57*;BLA counter-2=56*
O=S(=O)(c1ccc(Cl)cc1)N1Cc2ccc(Br)cc2-n2nncc2C1	·	4	·	·	1	·	·	·	·
CC(NC(=O)OCc1ccccc1)P(=O)(Oc1ccccc1)Oc1ccccc1 (centres undefined)	·	-6	·	·	-4	·	·	·	·
Cc1cc(Oc2cc(NN3CCCCC3)c([N+](=O)[O-])cc2[N+](=O)[O-])ccc1[N+](=O)[O-]	1	2	-6	·	10	6	·	·	·
CN1C(=O)C(=Cc2cn(CC(=O)N3CCCC3)c3ccccc23)C(=O)N(C)C1=O	1	32*	-4	·	2	45*	·	·	·	ABHD5-PLIN5 conf=14;HNF4 split-luc=34*;PRMT1 confirm=-4
COC1C(O)C(C)OC(OC2C(Oc3cccc4c(O)c5c(=O)oc6ccc(C)c7c(=O)oc(c34)c5c67)OC(C)C(O)C2O)C1O (centres undefined)	-9	2	2	·	6	13	·	·	·
O=c1c2ccccc2[se]n1-c1ccccc1	10	95*	27*	5	5	81*	19	-1	26*	ABHD5-PLIN5 conf=88*;HNF4 split-luc=110*
CC1CCN(C(CC(=O)c2ccccc2)C(=O)c2ccccc2)CC1 (centres undefined)	28*	72*	0	·	8	42*	·	·	·	ABHD5-PLIN5 conf=64*;HNF4 split-luc=103*;NOD2-RIPK2 conf=12;BLA counter-2=-3
CC1(C)C(C(=O)N2CCN(c3ccc(Cl)cc3)CC2)C1(C)C	-2	0	-2	·	-9	-2	·	·	·
O=C(c1ccccc1)C(CN1CCCC1)c1ccccc1 (centres undefined)	8	6	2	3	1	17	·	·	·
O=C1NC(=O)C(=Cc2ccc(-c3ccc(F)cc3O)o2)C(=O)N1	8	4	8	·	2	25*	·	·	·	ABHD5-PLIN5 conf=73*;HNF4 split-luc=86*
SMILES	NOD2-RIPK2 inh	PRMT1 inh	TLR9-MyD88 inh	TLR4 MyD88 comp	rCAG RNA binder	ABHD5 PLIN5 PPI	TLR9-MyD88 conf	BLA counter-1	TLR9 CHO cytotox	others
CCC(c1nnnn1-c1ccc2c(c1)OCCO2)N1CCC2(CC1)C(=O)NCN2c1ccccc1 (centres undefined)	3	0	·	·	2	4	·	·	·
C=C1C(=O)O[C@H]2C[C@@H](C)[C@@H]3C=CC(=O)[C@@]3(C)C[C@H]12	·	1	·	·	-1	·	·	·	·
CNc1cc(Cl)c2nonc2c1[N+](=O)[O-]	93*	57*	80*	52*	2	32*	68*	28	100*	TLR4 MyD88 cnf=55*;BLA inhibitor ct=44*;ABHD5-PLIN5 conf=36*;HNF4 split-luc=80*;NOD2-RIPK2 conf=102*;BLA counter-2=60*;PRMT1 confirm=25*
COc1cc(/C=C/c2nc3ccccc3c(=O)n2-c2ccc(O)cc2)ccc1O	10	0	14	·	16	13	·	·	·
COc1ccc(-n2c(/C=C/c3ccc(O)c(O)c3)nc3ccccc3c2=O)cc1	19	-4	24*	·	18	1	5	6	8
Nc1c(C(=O)NCC2CCCO2)c2nc3ccccc3nc2n1Cc1ccco1 (centres undefined)	-7	14	-9	·	13	26*	·	·	·	ABHD5-PLIN5 conf=53*;HNF4 split-luc=45*
